Assay outcomes (PubChem BioAssay)
NPC1 prom act: activators of NPC1 promoter; Huh7 NPC1 promoter luciferase reporter, 24 h; Potency, µM (highest dose often 9.22 µM), hits mostly activators; actives 2.4% (n = 320,000); AID 485313; further: nearly all actives have a fitted effect of over 60% in size
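Stably transfected Huh7 (NPC1 promoter→luciferase), 1500 cells/well in Opti-MEM + 10% FBS, 2 h settle, then compound 24 h at 37 °C. Luminescence after 10 min with Amplite reagent.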
Rab9 promoter act: Rab9 promoter activation; Huh7 Rab9 promoter-luciferase reporter, luminescence, 24 h; Potency, µM (highest dose often 9.22 µM), usual class: activators; actives 2.8% (n = 320,000); further: nearly all actives have a fitted effect of over 60% in size
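Measured in stably transfected Huh7 cells bearing a Rab9 promoter–luciferase construct: 24 h compound treatment at 37 °C, followed by luminescence detection.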
ELG1 repair inh: inhibitors of ELG1-dependent DNA repair in HEK293T cells; HEK293T ELG1-luciferase reporter, luminescence, 16 h; DNA damage induced by 5-fluorouridine; Potency, µM (titrated, usually from 46.1 µM), actives largely listed as inhibitors; AID 504467; actives 2.3% (n = 330,000); further: nearly all actives have a fitted effect of over 55% in size
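Luminescence from the luciferase reporter, measured 30 min after ONE-Glo reagent at room temperature, was the read-out. Beforehand, 2,000 cells per well were exposed for 16 hr at 37 °C to 5-fluorouridine together with compound or vehicle.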
SMN2 splice up: SMN2 splice variant enhancement; HEK293 SMN2-luciferase splicing reporter, luminescence, 30-36 h; Potency, µM (doses to about 46.1 µM), actives largely listed as activators; actives 2.8% (n = 210,000); further: nearly all actives have a fitted effect of over 55% in size
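HEK293 cells carry an SMN2 minigene-luciferase reporter in which exon 7 inclusion puts luciferase in frame. Cells were seeded at 2000 cells/well, attached for 10-12 hours, then exposed to compounds for 30-36 hours at 37C before ONE-Glo luminescence.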
FLuc counter: counter-screen for miR-21 project: firefly luciferase inhibitors or activators. purified FLuc, Km substrates, luminescence inhibition. Potency, µM (titrated, usually from 57.5 µM), actives largely listed as inhibitors. actives 6.9% (n = 360,000). P08659. AID 588342; further: nearly all actives have a fitted effect of over 55% in size
Target sequence (P08659 whole entry, looked up): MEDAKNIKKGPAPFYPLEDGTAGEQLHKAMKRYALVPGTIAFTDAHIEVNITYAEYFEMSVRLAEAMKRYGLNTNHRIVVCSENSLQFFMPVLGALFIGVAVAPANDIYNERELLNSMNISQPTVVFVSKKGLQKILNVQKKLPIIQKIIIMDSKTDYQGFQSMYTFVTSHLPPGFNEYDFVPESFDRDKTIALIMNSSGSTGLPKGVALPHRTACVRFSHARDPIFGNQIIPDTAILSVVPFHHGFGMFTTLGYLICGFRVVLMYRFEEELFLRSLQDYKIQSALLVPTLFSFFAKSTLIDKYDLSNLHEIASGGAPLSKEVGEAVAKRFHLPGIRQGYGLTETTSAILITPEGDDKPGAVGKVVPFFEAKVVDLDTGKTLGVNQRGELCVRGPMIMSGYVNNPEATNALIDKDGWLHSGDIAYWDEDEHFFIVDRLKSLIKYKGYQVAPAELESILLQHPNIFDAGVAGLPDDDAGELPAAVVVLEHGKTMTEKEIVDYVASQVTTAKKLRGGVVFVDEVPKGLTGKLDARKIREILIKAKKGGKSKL
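Purified P. pyralis luciferase (10nM final) with 10uM D-luciferin and 10uM ATP (Km levels) in 50mM Tris acetate pH 7.5, 10mM Mg acetate, 0.01% Tween-20, 0.05% BSA; qHTS 6-point titration, ~60 µM downward; luminescence read.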
ELG1 genotox: genotoxicity induction in ELG1-luciferase HEK293T cells. HEK293T ELG1-luciferase reporter, luminescence, 16 h. Potency, µM (titrated, usually from 46 µM), usual class: activators. actives 1.3% (n = 330,000); further: nearly all actives have a fitted effect of over 60% in size
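Genotoxic stress is detected as increased luminescence from luciferase-tagged ELG1 in HEK293T cells, measured with ONE-Glo after a 16 hr treatment at 37 °C.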
Of the large screens only hits and unclear results are named; the others gave an inactive call. A selection: hits, their analogues and other compounds. The true share with any hit is near 9.2%. The call rests on the fitted dose curve; in most records, active means well fitted curve in the direction sought with a large enough effect; inconclusive means small, poorly fitted or top-dose-only effect, or another doubt; inactive means no such curve, though single readings can be large; an effect the other way counts as inactive or inconclusive.

COCCN1Cc2cccc(C(=O)Nc3ccc(-c4nc5ccccc5[nH]4)cc3)c2C1=O	ELG1 repair inh inconclusive
CCCCn1c(=O)c2oc3ccccc3c2n(Cc2ccc(OC)cc2)c1=O	none (no result: NPC1 prom act, Rab9 promoter act, ELG1 repair inh, SMN2 splice up, ELG1 genotox)
O=C(Cc1csc(NC(=O)Nc2ccc(Cl)cc2)n1)NC1CCCC1	FLuc counter 4.8µM (no result: SMN2 splice up)
Cc1cc(C)c2c(c1)c(C)cc1nnc(SCC(=O)c3ccccc3)n12	none (no result: NPC1 prom act, Rab9 promoter act, ELG1 repair inh, SMN2 splice up, ELG1 genotox)
COc1ccc(CNC(=O)c2ccc3c(c2)nc2n3CCCCC2)cc1	FLuc counter 17µM (no result: NPC1 prom act, Rab9 promoter act, ELG1 repair inh, SMN2 splice up, ELG1 genotox)
CCCS(=O)(=O)c1c(S(=O)(=O)CCC)c2cc(C(C)(C)C)ccn2c1C(=O)c1ccccc1	none (no result: NPC1 prom act, Rab9 promoter act, ELG1 repair inh, ELG1 genotox)
Cn1c(=O)n(C/C=C/c2ccccc2)c(=O)c2c1nc1n2CCCN1c1ccc(F)cc1	ELG1 repair inh 23µM
O=C(c1cc(-c2ccccc2Cl)nc2ccccc12)N1CCN(c2ccccc2O)CC1	ELG1 repair inh 13µM (no result: SMN2 splice up)
Cc1csc(NC(=O)c2ccc3c(c2)OCO3)n1	NPC1 prom act inconclusive, ELG1 repair inh inconclusive, FLuc counter 3.38µM, ELG1 genotox inconclusive (no result: SMN2 splice up)
CC1C=CCC2C(=O)N(c3cccc(C(=O)N4CCN(c5ccc(F)cc5)CC4)c3)C(=O)C12 (stereo not drawn)	NPC1 prom act 2.8µM, Rab9 promoter act 3.2µM, ELG1 repair inh inconclusive, SMN2 splice up inconclusive, FLuc counter 12µM, ELG1 genotox inconclusive
COc1ccc(Cl)cc1NC(=O)CCN1C(=O)c2ccccc2Sc2ncccc21	none (no result: NPC1 prom act, Rab9 promoter act, ELG1 repair inh, SMN2 splice up, ELG1 genotox)
Cc1ccc(CSc2ccc3nnc(CCNS(=O)(=O)c4ccc(C)cc4)n3n2)cc1	none (no result: NPC1 prom act, Rab9 promoter act, ELG1 repair inh, SMN2 splice up, ELG1 genotox)
O=C(Cn1ncc2ccc(Cl)cc21)NCc1ccc(F)cc1	none (no result: NPC1 prom act, Rab9 promoter act, ELG1 repair inh, SMN2 splice up, ELG1 genotox)
CCCOc1ccc(-c2nnn(CC(=O)OCC)n2)cc1	FLuc counter inconclusive
COc1cccc(CNc2ncnc3ccc(-c4c(C)noc4C)cc23)c1	ELG1 genotox inconclusive (no result: SMN2 splice up)
CC(C)C(NC(=O)c1cccs1)C(=O)NC1=NCCS1 (stereo not drawn)	none
N#C/C(=C/c1ccc(N2CCOCC2)o1)c1ccc(Br)cc1	NPC1 prom act inconclusive, Rab9 promoter act inconclusive, ELG1 repair inh inconclusive, SMN2 splice up inconclusive, FLuc counter 8.5µM
CCOC(=O)N1CCC(NC(=O)c2ccc(N3CCC4(CC3)OCCO4)c([N+](=O)[O-])c2)CC1	ELG1 repair inh 16µM
O=C(c1cc(Sc2ccc(Cl)cc2)nc2ccccc12)N1CCN(c2ccccn2)CC1	ELG1 repair inh inconclusive
Cn1ccc2cc(-c3ccc4ncnc(NCc5cccnc5)c4c3)ccc21	FLuc counter 19µM (no result: ELG1 repair inh, SMN2 splice up, ELG1 genotox)
COc1ccc(/C=N/N=C2/SCC(=O)N2Cc2ccccc2)cc1	NPC1 prom act 3.55µM, Rab9 promoter act 1.26µM, ELG1 repair inh inconclusive, FLuc counter 4.78µM, ELG1 genotox inconclusive (no result: SMN2 splice up)
COC(=O)N/N=C\c1ccc(OC/C=C/c2ccccc2)c(OC)c1	none (no result: SMN2 splice up)
CN(CC(=O)Nc1ccc(Cl)c(C(F)(F)F)c1)C(=O)CCCc1nc2ccccc2c(=O)[nH]1	ELG1 repair inh 11µM (no result: SMN2 splice up)
COCCNC(=O)CSc1n[nH]c(=O)n1CCc1ccccc1	none (no result: SMN2 splice up)
CCCc1cc(C(=O)Nc2ccccc2SC)no1	Rab9 promoter act inconclusive, ELG1 repair inh inconclusive, SMN2 splice up inconclusive, FLuc counter inconclusive, ELG1 genotox inconclusive
CCN(CC)C(=S)SCC(=O)c1ccc(F)cc1	NPC1 prom act 2.51µM, Rab9 promoter act 2.51µM, ELG1 repair inh inconclusive, SMN2 splice up 17.8µM, FLuc counter 15.1µM, ELG1 genotox inconclusive
Cc1csc(NC(=O)c2ccc(S(=O)(=O)N3CCCC3)cc2)n1	FLuc counter inconclusive (no result: SMN2 splice up)
COc1ccc(C(=O)c2cn(Cc3ccccc3F)c3cc4c(cc3c2=O)OCO4)cc1	none (no result: NPC1 prom act, Rab9 promoter act, ELG1 repair inh, ELG1 genotox)
CC(C)(C)c1cc(Cl)c(O)c(NC(=S)NC(=O)c2cccnc2)c1	ELG1 repair inh 9.2µM, FLuc counter inconclusive
COc1cc(N2CCCC2)c(OC)cc1/C=C(/C#N)c1cccc(F)c1	ELG1 repair inh inconclusive
c1ccc(C2CSc3ccccc3N2)cc1 (stereo not drawn)	NPC1 prom act inconclusive, ELG1 repair inh inconclusive, FLuc counter 21.3µM, ELG1 genotox inconclusive (no result: SMN2 splice up)
COc1ccccc1CNC(=O)CCCn1c(=O)c2ccccc2n(Cc2ccccc2C#N)c1=O	none (no result: NPC1 prom act, Rab9 promoter act, ELG1 repair inh, ELG1 genotox)
